Experimental data reported in PubChem BioAssay.
Active and inactive are the calls of the source.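 How the source made its calls, unless noted: active means inhibition of the reporter signal at or above 50%; inactive means inhibition below 50%.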

Assays:
[1] = inhibitors of TNFa-induced NFkB p65 translocation, primary screen, imaging, HUVEC, MLSMR starter and 10KST1 sets (AID 438;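 active means inhibition above 20% together with a positive visual image hit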;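 further: compound added about 3h40 before a 20 min TNFalpha stimulation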;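 on inhibition: signal is the nuclear over cytoplasmic p65 intensity ratio per well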); details: HUVEC TNFa-induced p65 nuclear translocation; cell count: measured here: nuclei count (cytotoxicity indicator), at 2.08 µM; inhibition: at 2 µM, stronger effect = higher value, 0% TNFa-plus-vehicle, 100% no-TNFa wells
[2] = inhibitors of mutant huntingtin aggregation, primary screen, imaging, exon1htt(103Q)mCFP cells, high-content imaging (AID 483;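 active means visual image review flags a hit and inhibition of aggregation exceeds 20%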;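 further: compound exposure lasted 3 days before fixation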;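 on nuclei count: percent of the per-plate median nuclei count of sample wells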); details: exon1htt(103Q)mCFP cell line, aggregate imaging, at 2 µM; inhibition of aggregation: stronger effect = higher value; nuclei count: measured here: cell count, toxicity
[3] = inhibitors of E-selectin induction by TNFa, primary screen, imaging, HUVEC, immunofluorescence, MLSMR starter and 10KST1 sets (AID 487;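 active means visually confirmed hit in the image check and inhibition above 20%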;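 on inhibition: signal is fraction of cell area covered by stained E-selectin grains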;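 on nuclei count: 100% = median nuclei count of all wells on the same plate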); details: HUVEC TNFalpha-induced E-selectin immunofluorescence imaging, at 2 µM; inhibition: stronger effect = higher value; nuclei count: measured here: cell number, toxicity
[4] = molecular target: Voltage-gated potassium channel subunit beta-2 (Rattus norvegicus) (UniProt P62483); test: KvBeta enzyme negative modulators, primary screen, biochemical, NADPH fluorescence (AID 622;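 active means fluorescence slope higher than the sample average by over 3 SD, cut at about -0.22 in these data, passing the limit was not always enough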;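 further: slope of raw intensity against log time taken from 70 to 1610 s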); details: recombinant KvBeta, 4-cyanobenzaldehyde reduction, at 10 µM, stronger effect = higher value
Chain of Voltage-gated potassium channel subunit beta-2 (Rattus norvegicus) (P62483 whole entry, looked up): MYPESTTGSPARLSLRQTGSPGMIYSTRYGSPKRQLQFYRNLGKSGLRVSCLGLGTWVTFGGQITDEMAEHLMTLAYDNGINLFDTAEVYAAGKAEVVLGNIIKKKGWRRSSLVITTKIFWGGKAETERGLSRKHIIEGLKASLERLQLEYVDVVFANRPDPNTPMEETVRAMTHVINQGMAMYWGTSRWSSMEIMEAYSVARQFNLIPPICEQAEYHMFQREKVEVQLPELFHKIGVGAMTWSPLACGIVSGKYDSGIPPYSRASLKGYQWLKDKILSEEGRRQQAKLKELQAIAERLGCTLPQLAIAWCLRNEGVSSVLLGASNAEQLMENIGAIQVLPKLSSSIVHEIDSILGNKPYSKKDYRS

[5] = molecular target: Voltage-gated potassium channel subunit beta-2 (Rattus norvegicus) (UniProt P62483); test: KvBeta positive modulators, primary screen, biochemical, NADPH fluorescence (AID 623;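 active means NADPH fluorescence slope more negative than the mean of all samples by about 3 SD, 99.7% confidence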;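 further: fluorescence intensity change per second fitted from 20 to 320 s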); details: Recombinant KvBeta, NADPH fluorescence decrease slope, 10 min; at 10 µM; stronger effect = lower value
[6] = molecular target: Alpha-2C adrenergic receptor (Homo sapiens) (UniProt P18825); test: modulators of alpha2C/GIRK thallium flux, primary screen, cell-based, HEK293 alpha2C/GIRK1/2 (AID 624;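 active means fluorescence slope after compound addition differing from the mean of all screened samples at 99.7% confidence, in either direction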;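 further: slope of fluorescence ratio to pre-addition baseline per second over 15 to 24 s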); details: thallium flux BTC fluorescence, at 10 µM, actives lie on both sides
Chain of Alpha-2C adrenergic receptor (Homo sapiens) (P18825 whole entry, looked up): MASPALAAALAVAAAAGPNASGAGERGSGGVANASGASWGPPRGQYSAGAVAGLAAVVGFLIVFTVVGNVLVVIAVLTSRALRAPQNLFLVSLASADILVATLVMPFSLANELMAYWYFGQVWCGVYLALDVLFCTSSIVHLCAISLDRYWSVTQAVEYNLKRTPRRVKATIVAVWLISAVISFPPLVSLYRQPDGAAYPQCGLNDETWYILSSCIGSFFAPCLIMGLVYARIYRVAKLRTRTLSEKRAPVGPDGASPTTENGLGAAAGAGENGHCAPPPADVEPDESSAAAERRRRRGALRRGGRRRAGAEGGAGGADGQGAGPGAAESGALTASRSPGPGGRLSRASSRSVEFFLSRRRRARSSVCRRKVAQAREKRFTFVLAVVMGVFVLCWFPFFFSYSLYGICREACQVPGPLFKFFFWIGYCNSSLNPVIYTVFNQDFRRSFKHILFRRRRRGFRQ

[7] = inhibitors of Sendai virus-induced IRF3 signaling, primary screen, TLR/RLR signaling modifier project, cell-based, Sendai virus stimulus, luciferase, 10K MLSCN set (AID 602276;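 active means inhibition at or above 50% at 10 µM; inactive means inhibition below 50%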;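 further: firefly luciferase from ISG56 promoter only with Renilla not read in this screen; 0% = Sendai virus plus DMSO and 100% = medium plus DMSO without virus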); details: HEK293 RL24 IRF3 luciferase reporter, at 10 µM, stronger effect = higher value
[8] = inhibitors of poly I:C-induced TLR3 signaling, primary screen, cell-based, poly I:C stimulus, luciferase, 10K MLSCN set (AID 602277); details: HEK293-TLR3 RL24 IRF3 luciferase reporter, at 10 µM, stronger effect = higher value

Structure (SMILES) | cell count [1] | inhibition [1] | inhibition of aggregation [2] | nuclei count [2] | inhibition [3] | nuclei count [3] | fluorescence slope [4] | NADPH fluorescence slope [5] | slope [6] | inhibition [7] | inhibition [8]
Cc1ccc(-c2nnc(SCC(=O)N3CC(C)CC(C)C3)o2)cc1C (centres undefined) | 557 | -1.6% (inactive) | 1.6% (inactive) | 32.1% | -32.7% (inactive) | 120% | -0.527 (inactive) | -4.3e-05 (inactive) | 0.00676 (inactive) | -0.246% (inactive) | 9.23% (inactive)
CCCNC(=O)C1=C(C)C(=O)OC12CCC(C)CC2 (centres undefined) | 666 | 1.6% (inactive) | -3.8% (inactive) | 115% | -28.8% (inactive) | 115% | -0.589 (inactive) | 1.9e-05 (inactive) | 0.00681 (inactive) | 3.82% (inactive) | 12% (inactive)
Cc1ccc(CCP(=O)(O)CN2CCOCC2)cn1 | 380 | 5.9% (inactive) | -2.2% (inactive) | 100% | 4.3% (inactive) | 95.2% | -0.437 (inactive) | 3.3e-05 (inactive) | 0.00662 (inactive) | -1.89% (inactive) | 33.2% (inactive)
NC(=O)CSCc1ccc(Br)cc1 | 313 | 8.3% (inactive) | 12.7% (inactive) | 91.7% | -103% (inactive) | 105% | -0.579 (inactive) | -5e-05 (inactive) | 0.00494 (inactive) | 11.5% (inactive) | 13.5% (inactive)
COC(=O)Cn1c(CCS(=O)(=O)c2ccc(C)cc2)nc2ccccc21 | 503 | -41.8% (inactive) | 6.7% (inactive) | 57.3% | -69.5% (inactive) | 105% | -0.498 (inactive) | -2.9e-05 (inactive) | 0.00565 (inactive) | 17.1% (inactive) | 28.4% (inactive)
CC(CC(=O)NCc1ccccc1)C1CCCO1 (centres undefined) | 439 | -2% (inactive) | 20.9% (inactive) | 92.2% | -112% (inactive) | 114% | -0.463 (inactive) | -3.8e-06 (inactive) | 0.0065 (inactive) | -2.84% (inactive) | -9.76% (inactive)
COc1ccc(CCNC(=O)CC2COc3ccccc3O2)cc1OC (centres undefined) | 611 | -7.2% (inactive) | 25% (inactive) | 115% | -28.9% (inactive) | 115% | -0.619 (inactive) | 2.1e-05 (inactive) | 0.00334 (inactive) | 19.4% (inactive) | 20.3% (inactive)
CC(=O)Nc1ccc(NC(=O)c2cc(C)nn2-c2ccccc2)cc1 | 687 | -6.1% (inactive) | -15.3% (inactive) | 112% | -36.4% (inactive) | 129% | -0.539 (inactive) | -1.7e-06 (inactive) | 0.00394 (inactive) | -3.81% (inactive) | 0.294% (inactive)
CCOc1ccc2oc(-c3ccccc3)c(C(=O)N3CCN(CCO)CC3)c2c1 | 649 | -14.6% (inactive) | 2.8% (inactive) | 89.6% | -37.2% (inactive) | 112% | -0.584 (inactive) | 1.9e-05 (inactive) | 0.00775 (inactive) | 15.9% (inactive) | 34% (inactive)
COc1cccc(C=Nc2ccc3c(c2)OCCO3)c1O | 301 | 5.1% (inactive) | 9% (inactive) | 97.3% | 25.8% (inactive) | 83.4% | -0.501 (inactive) | -3.1e-05 (inactive) | 0.00551 (inactive) | 12.6% (inactive) | -2.51% (inactive)
Cc1cc(=O)oc2ccc(OCC(=O)N(Cc3ccc(F)cc3)Cc3ccco3)cc12 | 751 | 2.2% (inactive) | -0.1% (inactive) | 95.6% | -150% (inactive) | 107% | -0.493 (inactive) | 2.4e-05 (inactive) | 0.00494 (inactive) | -10.8% (inactive) | -19% (inactive)
COC(=O)C1=C(C)Nc2ncnn2C1c1ccc(C)o1 (centres undefined) | 620 | 4.7% (inactive) | -58.3% (inactive) | 95.5% | 9.8% (inactive) | 108% | -0.581 (inactive) | -8.1e-06 (inactive) | 0.0055 (inactive) | -15.9% (inactive) | -6.27% (inactive)
COc1ccc(C2C(C(C)=O)=C(C)N=c3s/c(=C/c4ccc5c(c4)OCO5)c(=O)n32)cc1 (centres undefined) | 437 | -7.3% (inactive) | -44.9% (inactive) | 116% | -0.5% (inactive) | 116% | -0.528 (inactive) | -5.5e-05 (inactive) | 0.00398 (inactive) | 10.2% (inactive) | 23.9% (inactive)
O=c1cc(CSc2nnnn2-c2ccccc2)nc2scc(-c3ccccc3)n12 | 444 | 8.1% (inactive) | -10.9% (inactive) | 114% | -101% (inactive) | 139% | -0.415 (inactive) | -1.1e-05 (inactive) | 0.004 (inactive) | 1.29% (inactive) | 12% (inactive)
